Measured values taken from PubChem BioAssay AID2551 (National Center for Advancing Translational Sciences (NCATS), 2010).
The campaign covered roughly 310,000 compounds. About 17,000 (5.5%) were called active. Another 11% or so got no clear call; they are omitted. The full list was thinned out, with actives kept by preference. Values without a mark were called inactive. Calls come from the whole dose curve; as a rule, active = well fitted inhibition curve with a large enough effect; inconclusive = small, poorly fitted or top-dose-only effect, or effect the other way; inactive = no such curve, though single readings can be large or run the other way.

Target: Nuclear receptor ROR-gamma (Mus musculus) (UniProt P51450)
Experiment: qHTS for inhibitors of ROR gamma transcriptional activity; note: nearly all actives have a fitted effect of over 60% in size
Settings: Drosophila S2 Gal4-RORgamma UAS-luciferase reporter, 20 h; series mostly up to 53.6 µM; activity change, negative = inhibition: at the top concentration
Source text: NIH Molecular Libraries Probe Production Network [MLPCN] NIH Chemical Genomics Center [NCGC] MLPCN Grant: R03 DA026211-01 Assay Provider: Dan Littman, New York University Assay Overview: The retinoic acid-related orphan receptor (ROR) gamma is a transcription factor that has a central role in the differentiation of Th17 cells, a subset of T helper cells that secrete the inflammatory cytokines IL-17, IL-17F, and IL-22. Th17 cells have been implicated in graft versus host disease, autoimmune disease and asthma. ROR gamma is induced in naive T helper cells in the presence of TGF-beta combined with IL-6, IL-21, or IL-23, and thereafter directs the expression of the Th17 lineage cytokines. To study the mechanism of action of ROR gamma, an insect cell-based assay was screened. This Drosophila Schneider cell line was stably transfected with two vectors: a gene expressing a fusion of the Gal4 DNA binding domain and ROR gamma transactivation domain under the control of the metallothionine promoter and a Photinus luciferase reporter regulated by the Gal4 binding site enhancer, UAS. […] Small molecule inhibitors of ROR gamma activity are detected by a decrease in luciferase reporter activity.
Assay Protocol Summary: For screening, 600 cells in 4 uL/well were dispensed into white solid 1536-well plates (Grenier) using a solenoid-based dispenser. Following transfer of 23 nL compound or DMSO vehicle by a pin tool, the plates were incubated 1 hr at ambient temperature, and 1 uL/well copper sulfate (700 uM final concentration) was added. The plates were centrifuged 15 s at 1000 RPM and incubated 20 hr at ambient temperature. After addition of 1.5 uL Photinus luciferase detection reagent, the plates were incubated 10 min at ambient temperature and then read by an ViewLux (Perkin Elmer) to detect luminescence. Keywords: NIH Roadmap, MLPCN, MLI, MLSMR, qHTS, NCGC, qHTS, nuclear hormone receptor, retinoic acid-related orphan receptor, ROR gamma
% is set by controls: 0 for no effect and ±100 for the full control effect; potency is the fitted concentration of half-maximal effect.

Nuclear receptor ROR-gamma (Mus musculus), sequence (P51450 whole entry, looked up): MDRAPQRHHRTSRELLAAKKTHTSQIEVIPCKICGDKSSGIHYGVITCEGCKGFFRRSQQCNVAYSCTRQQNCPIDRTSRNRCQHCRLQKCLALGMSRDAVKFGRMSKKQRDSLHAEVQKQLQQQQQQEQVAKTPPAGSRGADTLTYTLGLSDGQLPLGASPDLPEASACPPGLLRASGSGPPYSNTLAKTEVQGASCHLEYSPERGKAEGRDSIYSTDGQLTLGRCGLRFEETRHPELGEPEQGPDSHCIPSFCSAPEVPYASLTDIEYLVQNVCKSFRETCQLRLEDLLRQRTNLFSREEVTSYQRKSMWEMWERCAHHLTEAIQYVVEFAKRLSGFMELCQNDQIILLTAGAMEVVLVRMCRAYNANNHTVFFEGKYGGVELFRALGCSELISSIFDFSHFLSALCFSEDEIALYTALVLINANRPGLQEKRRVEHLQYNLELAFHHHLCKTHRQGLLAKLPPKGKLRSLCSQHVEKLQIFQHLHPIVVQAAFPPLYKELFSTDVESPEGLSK

SMILES | activity change, negative = inhibition | Potency
C/C(=C\C=C/[C@@H](C)C(=O)O)[C@H]1CN[C@H](C(=O)O)[C@@H]1CC(=O)O | -22.1% | 
CCCCC/C=C\C/C=C\C/C=C\C=C\[C@H](CCCC(=O)O)OO | -25.9% | 
ClCCBr | 14.1% | 
C[C@@H]1C[C@H]2CC[C@H](O2)[C@H](C)C(=O)O[C@@H](C)C[C@@H]2CC[C@@H](O2)[C@@H](C)C(=O)O[C@H](C)C[C@H]2CC[C@H](O2)[C@H](C)C(=O)O[C@@H](C)C[C@@H]2CC[C@@H](O2)[C@@H](C)C(=O)O1 |  | 0.891 µM (active)
O=c1oc2ccccc2c(O)c1C(c1ccccc1O)c1c(O)c2ccccc2oc1=O | -16.8% | 
CC(C)(C)C(O)(CCc1ccc(Cl)cc1)Cn1cncn1 (stereo unspecified) | 3.39% | 
CN(C)C[C@H]1CCCC[C@]1(O)c1cccc(O)c1 | -2.52% | 
CCCCCn1c(=O)c(C(=O)NCc2ccccc2)c(O)c2ccccc21 |  | 12.6 µM (active)
N#CC(C#N)=Cc1cc(O)c(O)c([N+](=O)[O-])c1 | -101% | 
CC[N+]1(CCOC(=O)C(O)(c2ccccc2)c2ccccc2)CCCCC1 | 39.3% | 
O=C(N/N=C/c1ccc([N+](=O)[O-])o1)c1cc([N+](=O)[O-])cc([N+](=O)[O-])c1O | -2.56% | 
CCCCCn1c(=O)c(C(=O)NCc2ccccn2)c(O)c2ccccc21 |  | 5.01 µM (active)
CCC(=NCCc1ccccc1)c1c(O)n(C2CCCCC2)c(=O)[nH]c1=O | -28.4% | 
COc1cccc(-c2nc3ccc(N4CCN(C)CC4)cc3[nH]2)c1 |  | 1.12 µM (active)
CCOc1cccc(=NC2CCCCC2)c2c(C)[nH]c(C)c12 | -1.6% | 
CNC(C)[C@@H](O)c1ccccc1 (stereo partly specified) | -6.04% | 
C=CCN1CCC23c4c5ccc(O)c4O[C@H]2C(=O)CC[C@@]3(O)C1C5 (stereo partly specified) | 14.1% [at 10 µM] | 
CCC(C)C(=O)O[C@@H]1C[C@@]2(C)C(c3ccoc3)OC(=O)CC23OC2(C)O[C@@]14[C@@]1(C)C(CC(=O)OC)C5(C)CC1(O)C(O)(C5OC(=O)C1(C)OC1C)C(OC(C)=O)[C@@]34O2 (stereo partly specified) | 40.2% | 
Cc1cccc([C@H](C)c2cnc[nH]2)c1C | -27.6% | 
CCCCCCCCCCCCN=C(N)N | 15.1% | 
COC([CH2][Hg])CNC(=O)c1ccccc1OCC(=O)O (stereo unspecified) | -0.223% | 

SMILES | activity change, negative = inhibition | Potency
CC[C@@H]1CN2CC[C@@H]1C[C@H]2[C@H](O)c1ccnc2ccc(OC)cc12 | 2.09% | 
O=c1[nH]c(=O)n(-c2ccccc2)c(O)c1C=NC12CN3CN(CN(C3)C1)C2 | -4.47% | 
COc1ccc(C2Oc3c(I)c(OC)cc(OC)c3CC2O)cc1OC (stereo unspecified) | 12.7% | 
CC(C)(Cc1c[nH]c2ccc(Cl)cc12)NCCOc1ccccc1OCC1CC1 |  | 12.6 µM (active)
CC(=O)[O][Sn]([c]1ccccc1)([c]1ccccc1)[c]1ccccc1 |  | 0.891 µM (active)
CC/C(=N\NC(=O)c1ccccc1O)c1c(O)n(Cc2ccccc2)c(=O)[nH]c1=O |  | 12.6 µM (active)
CCN1C[C@]2(C)CC[C@H](O)[C@@]34[C@@H]5CC6[C@@H](OC)C[C@@](O)([C@@H]5[C@@H]6O)[C@H](C[C@@H]23)[C@H]14 |  | inactive
O=C(N/N=C/c1c(O)n(C2CC2)c(=S)[nH]c1=O)c1ccccc1 |  | 14.1 µM (active)
Clc1ccccc1 | 2.46% | 
CN1C2C=C(N(C(=O)c3ccc(Cl)cc3)c3ccccc3)CC1CC2 (stereo unspecified) | -23.9% | 
CN[C@@H]1C[C@H]2O[C@@](C)([C@@H]1OC)n1c3ccccc3c3c4c(c5c6ccccc6n2c5c31)C(=O)NC4 | -41% [at 10 µM] | 
CC(=O)c1c(O)c(C)c(O)c(Cc2c(O)c3c(c(C(=O)/C=C/c4ccccc4)c2O)OC(C)(C)C=C3)c1O | 15.8% | 
CCC(=NCc1ccco1)c1c(O)n(Cc2ccccc2)c(=O)[nH]c1=O | 33.4% | 
C[C@H]1CC[C@@]2(NC1)O[C@@H]1C[C@H]3[C@@H]4CC=C5C[C@@H](O)CC[C@]5(C)[C@@H]4CC[C@]3(C)[C@@H]1[C@@H]2C | 0.0152% [at 16.9 µM] | 
CC(C)(C)c1ccc(CN2C(=O)CN=C(c3ccccc3)c3ccccc32)cc1 | 24.6% | 
c1ccc2sc(N3CCNCC3)nc2c1 | -0.416% | 
COc1ccc(C2N3CC(C)(C)CN23)cc1 (stereo unspecified) | 17.3% | 
C[C@H]1C/C=C/[C@@H]2[C@@H]3O[C@]3(C)[C@@H](C)[C@H]3[C@H](Cc4ccccc4)NC(=O)[C@]32OC(=O)O/C=C/[C@](C)(O)C1=O | -36% | 
O=c1[nH]c(=O)n(Cc2ccccc2)c(O)c1/C=N/Nc1c(F)c(F)c(F)c(F)c1F | -1.88% | 
CCCCn1c(=O)c(C(=O)Nc2ccccc2Cl)c(O)c2ccccc21 | 1.37% [at 1.91 µM] | 
O=c1[nH]c(=S)n(C2CC2)c(O)c1/C=N/N1CCOCC1 | -6.79% | 

SMILES | activity change, negative = inhibition | Potency
CC1=CC(=O)C2=C(C)C[C@H](O)[C@H]3[C@H](C)C(=O)O[C@@H]3C12 (stereo partly specified) | 2.61% | 
Cc1cc(C)cc(C(=O)N(CCc2ccccc2)C2=CC3CCC(C2)N3C)c1 (stereo unspecified) |  | 12.6 µM (active)
ClC(Cl)=C(Cl)C(Cl)=C(Cl)Cl | 11.4% | 
c1ccc(N2CC[C@@]3(CCCNC3)C2)nc1 | -12.7% | 
NC[C@H](O)c1ccc(O)cc1 | 3.67% [at 16.9 µM] | 
CC(=O)Oc1ccccc1C(=O)Nc1ncc([N+](=O)[O-])s1 | -79.1% | 
O=C1CCc2cccc3c2N1CC3 | -10.2% | 
N#Cc1c(Cl)c(Cl)c(Cl)c(C#N)c1Cl |  | 2.51 µM (active)
Nc1ccc(-c2ccc(N)c(N)c2)cc1N | 12.8% | 
c1ccc2sc(C3CCCNC3)nc2c1 (stereo unspecified) | 1.38% | 
Cc1ncc(CC(=O)n2cc(C(=O)c3cc(Cl)ccc3O)cn2)s1 |  | 7.94 µM (active)
c1csc(CN2CCCC3(CCNCC3)C2)n1 | -23.1% | 
CN1CCCC(=C(c2cccs2)c2cccs2)C1 | 0.594% | 
CCC1(c2ccccc2)C(=O)NC(=O)N(C)C1=O (stereo unspecified) | 20.7% | 
CCCCCn1c(=O)c(C(=O)Nc2c(C)n(C)n(-c3ccccc3)c2=O)c(O)c2ccccc21 | 11.8% | 
c1ccc(CN2CC[C@@]3(CCCNC3)C2)cc1 | -4.86% | 
CCNC[C@H](O)c1cccc(O)c1 | -12.3% [at 2.98 µM] | 
CCN1C[C@@]2(COC)CC[C@H](OC)[C@]34[C@@H]1[C@]1(OCO[C@@]15C[C@@H](OC)C1C[C@H]3[C@H]5[C@@H]1OC)[C@H](O)[C@@H]24 | 1.1% [at 16.9 µM] | 
CC[N+](C)(CC)CCC[n+]1c(-c2ccccc2)c2cc(N)ccc2c2ccc(N)cc21 |  | 3.16 µM (active)
